Legend:
[1] = target: Sphingosine kinase 1 (Homo sapiens) (UniProt Q9NYA1); conditions: at 1 µM;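 also: mean SPHK1 inhibition value reported from the GSK PKIS kinase panel screen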
[2] = target: T1, Sphingosine kinase 2 (Homo sapiens) (UniProt Q9NRA0); conditions: at 0.1 µM
T1 sequence (whole entry): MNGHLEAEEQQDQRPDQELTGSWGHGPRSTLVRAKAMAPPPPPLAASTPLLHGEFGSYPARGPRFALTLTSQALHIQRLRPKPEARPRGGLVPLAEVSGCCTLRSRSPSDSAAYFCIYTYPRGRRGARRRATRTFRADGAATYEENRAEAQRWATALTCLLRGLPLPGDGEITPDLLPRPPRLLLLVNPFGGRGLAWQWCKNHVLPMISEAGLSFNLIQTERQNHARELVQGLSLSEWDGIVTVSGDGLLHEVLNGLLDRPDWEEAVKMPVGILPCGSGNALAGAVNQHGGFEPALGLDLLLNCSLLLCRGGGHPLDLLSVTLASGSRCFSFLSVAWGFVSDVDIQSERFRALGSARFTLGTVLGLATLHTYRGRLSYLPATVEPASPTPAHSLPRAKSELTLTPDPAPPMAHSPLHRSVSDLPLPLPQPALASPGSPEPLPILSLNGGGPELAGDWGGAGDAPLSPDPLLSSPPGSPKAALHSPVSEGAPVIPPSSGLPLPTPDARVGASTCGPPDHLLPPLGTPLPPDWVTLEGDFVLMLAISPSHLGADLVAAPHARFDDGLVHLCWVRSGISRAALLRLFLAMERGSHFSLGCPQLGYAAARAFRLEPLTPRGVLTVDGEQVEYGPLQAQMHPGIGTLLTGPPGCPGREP

[3] = target: T1, Sphingosine kinase 2 (Homo sapiens); conditions: at 1 µM
[4] = target: Casein kinase II subunit alpha (Homo sapiens) (UniProt P68400); conditions: at 0.1 µM
[5] = target: Casein kinase II subunit alpha (Homo sapiens) (UniProt P68400); conditions: at 1 µM
[6] = target: T2, Inhibitor of nuclear factor kappa-B kinase subunit alpha (Homo sapiens) (UniProt O15111); conditions: at 0.1 µM
T2 sequence (whole entry): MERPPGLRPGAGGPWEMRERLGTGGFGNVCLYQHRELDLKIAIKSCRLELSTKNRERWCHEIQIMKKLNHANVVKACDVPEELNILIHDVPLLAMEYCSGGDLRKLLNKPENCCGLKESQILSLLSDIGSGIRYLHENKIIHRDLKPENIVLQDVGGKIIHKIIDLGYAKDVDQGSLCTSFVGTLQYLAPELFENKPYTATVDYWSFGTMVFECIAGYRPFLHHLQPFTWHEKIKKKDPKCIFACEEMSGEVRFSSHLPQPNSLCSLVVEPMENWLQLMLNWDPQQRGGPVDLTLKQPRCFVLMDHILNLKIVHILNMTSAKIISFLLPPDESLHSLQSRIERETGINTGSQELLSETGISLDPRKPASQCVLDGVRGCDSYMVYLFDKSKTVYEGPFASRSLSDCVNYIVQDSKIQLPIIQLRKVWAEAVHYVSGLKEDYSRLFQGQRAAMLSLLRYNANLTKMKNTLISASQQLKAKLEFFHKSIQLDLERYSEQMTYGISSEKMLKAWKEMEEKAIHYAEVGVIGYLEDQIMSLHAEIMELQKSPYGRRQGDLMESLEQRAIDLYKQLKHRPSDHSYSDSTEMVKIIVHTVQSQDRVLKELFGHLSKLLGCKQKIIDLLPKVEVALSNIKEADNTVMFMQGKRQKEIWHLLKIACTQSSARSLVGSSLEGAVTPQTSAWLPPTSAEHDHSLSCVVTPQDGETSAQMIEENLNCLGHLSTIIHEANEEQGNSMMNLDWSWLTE

[7] = target: T2, Inhibitor of nuclear factor kappa-B kinase subunit alpha (Homo sapiens); conditions: at 1 µM
[8] = target: T3, Inhibitor of nuclear factor kappa-B kinase subunit beta (Homo sapiens) (UniProt O14920); conditions: at 0.1 µM
T3 sequence (whole entry): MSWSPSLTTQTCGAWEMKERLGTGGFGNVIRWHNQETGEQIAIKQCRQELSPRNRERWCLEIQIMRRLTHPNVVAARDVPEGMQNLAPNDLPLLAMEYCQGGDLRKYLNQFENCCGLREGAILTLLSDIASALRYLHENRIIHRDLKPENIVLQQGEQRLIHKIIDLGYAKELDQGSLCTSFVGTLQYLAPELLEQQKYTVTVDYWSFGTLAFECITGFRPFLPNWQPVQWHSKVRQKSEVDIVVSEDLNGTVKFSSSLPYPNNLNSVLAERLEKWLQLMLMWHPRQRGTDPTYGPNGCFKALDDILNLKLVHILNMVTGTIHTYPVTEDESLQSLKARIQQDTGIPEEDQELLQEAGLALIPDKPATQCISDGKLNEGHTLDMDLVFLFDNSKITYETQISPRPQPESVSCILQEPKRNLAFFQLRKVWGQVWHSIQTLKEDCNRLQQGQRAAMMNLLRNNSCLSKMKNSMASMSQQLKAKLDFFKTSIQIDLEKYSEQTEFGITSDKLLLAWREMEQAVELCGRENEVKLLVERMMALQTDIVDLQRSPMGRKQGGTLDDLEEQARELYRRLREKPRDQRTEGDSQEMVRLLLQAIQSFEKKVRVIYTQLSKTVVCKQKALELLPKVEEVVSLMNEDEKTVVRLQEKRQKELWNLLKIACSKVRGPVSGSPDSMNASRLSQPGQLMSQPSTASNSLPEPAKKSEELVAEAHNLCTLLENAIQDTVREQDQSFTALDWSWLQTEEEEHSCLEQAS

[9] = target: T3, Inhibitor of nuclear factor kappa-B kinase subunit beta (Homo sapiens); conditions: at 1 µM
[10] = target: T4, Inhibitor of nuclear factor kappa-B kinase subunit epsilon (Homo sapiens) (UniProt Q14164); conditions: at 0.1 µM
T4 sequence (whole entry): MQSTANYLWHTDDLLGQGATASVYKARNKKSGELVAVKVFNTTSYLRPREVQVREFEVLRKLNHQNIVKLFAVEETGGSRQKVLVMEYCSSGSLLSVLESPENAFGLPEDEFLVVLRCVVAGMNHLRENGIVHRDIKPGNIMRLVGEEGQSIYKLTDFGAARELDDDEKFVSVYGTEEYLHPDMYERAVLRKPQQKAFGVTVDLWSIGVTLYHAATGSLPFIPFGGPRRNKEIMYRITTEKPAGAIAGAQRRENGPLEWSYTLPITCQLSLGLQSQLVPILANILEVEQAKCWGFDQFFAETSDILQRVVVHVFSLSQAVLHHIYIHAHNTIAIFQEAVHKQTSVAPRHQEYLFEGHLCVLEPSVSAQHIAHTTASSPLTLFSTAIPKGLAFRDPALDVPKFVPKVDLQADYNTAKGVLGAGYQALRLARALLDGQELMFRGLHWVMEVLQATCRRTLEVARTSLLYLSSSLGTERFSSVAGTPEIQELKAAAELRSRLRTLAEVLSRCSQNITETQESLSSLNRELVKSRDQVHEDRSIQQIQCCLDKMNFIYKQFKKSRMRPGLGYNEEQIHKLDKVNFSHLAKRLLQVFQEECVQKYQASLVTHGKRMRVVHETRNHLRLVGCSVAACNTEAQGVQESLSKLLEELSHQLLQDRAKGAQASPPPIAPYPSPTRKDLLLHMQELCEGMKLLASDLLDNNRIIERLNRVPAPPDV

[11] = target: T4, Inhibitor of nuclear factor kappa-B kinase subunit epsilon (Homo sapiens); conditions: at 1 µM
[12] = target: T5, Serine/threonine-protein kinase Nek1 (Homo sapiens) (UniProt Q96PY6); conditions: at 0.1 µM
T5 sequence (whole entry): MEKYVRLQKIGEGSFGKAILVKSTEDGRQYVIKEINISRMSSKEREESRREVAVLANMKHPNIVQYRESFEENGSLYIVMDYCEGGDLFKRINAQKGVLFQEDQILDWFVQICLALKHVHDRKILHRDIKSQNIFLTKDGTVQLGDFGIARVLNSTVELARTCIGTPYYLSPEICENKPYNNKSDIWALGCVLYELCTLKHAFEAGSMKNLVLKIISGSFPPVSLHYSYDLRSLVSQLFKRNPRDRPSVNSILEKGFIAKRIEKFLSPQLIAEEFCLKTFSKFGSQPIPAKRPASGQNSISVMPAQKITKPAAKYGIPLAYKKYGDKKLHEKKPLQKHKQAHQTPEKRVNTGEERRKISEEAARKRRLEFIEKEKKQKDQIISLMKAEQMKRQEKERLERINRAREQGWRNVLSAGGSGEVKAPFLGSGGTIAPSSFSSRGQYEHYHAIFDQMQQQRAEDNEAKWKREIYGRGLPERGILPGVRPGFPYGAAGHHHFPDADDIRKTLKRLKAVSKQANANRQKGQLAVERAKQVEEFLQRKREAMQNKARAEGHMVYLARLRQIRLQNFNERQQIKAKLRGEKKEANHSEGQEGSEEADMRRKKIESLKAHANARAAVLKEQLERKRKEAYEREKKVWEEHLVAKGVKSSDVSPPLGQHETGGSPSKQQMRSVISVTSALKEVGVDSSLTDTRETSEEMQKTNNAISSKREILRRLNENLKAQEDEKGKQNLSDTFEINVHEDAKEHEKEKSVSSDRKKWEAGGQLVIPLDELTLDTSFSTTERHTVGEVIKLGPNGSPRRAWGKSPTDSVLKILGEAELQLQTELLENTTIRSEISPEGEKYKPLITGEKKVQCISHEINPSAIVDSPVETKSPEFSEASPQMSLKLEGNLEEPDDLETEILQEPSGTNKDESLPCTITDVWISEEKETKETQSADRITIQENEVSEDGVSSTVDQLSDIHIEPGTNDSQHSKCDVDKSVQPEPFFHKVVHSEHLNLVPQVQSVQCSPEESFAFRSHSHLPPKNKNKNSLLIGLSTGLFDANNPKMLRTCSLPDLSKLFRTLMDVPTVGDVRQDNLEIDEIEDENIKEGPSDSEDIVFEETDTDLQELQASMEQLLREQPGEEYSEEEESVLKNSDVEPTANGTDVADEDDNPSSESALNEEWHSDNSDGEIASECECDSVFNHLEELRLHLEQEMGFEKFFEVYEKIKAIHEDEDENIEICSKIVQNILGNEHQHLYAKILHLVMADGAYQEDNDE

[13] = target: T5, Serine/threonine-protein kinase Nek1 (Homo sapiens); conditions: at 1 µM
[14] = target: T6, Serine/threonine-protein kinase Nek2 (Homo sapiens) (UniProt P51955); conditions: at 0.1 µM
T6 sequence (whole entry): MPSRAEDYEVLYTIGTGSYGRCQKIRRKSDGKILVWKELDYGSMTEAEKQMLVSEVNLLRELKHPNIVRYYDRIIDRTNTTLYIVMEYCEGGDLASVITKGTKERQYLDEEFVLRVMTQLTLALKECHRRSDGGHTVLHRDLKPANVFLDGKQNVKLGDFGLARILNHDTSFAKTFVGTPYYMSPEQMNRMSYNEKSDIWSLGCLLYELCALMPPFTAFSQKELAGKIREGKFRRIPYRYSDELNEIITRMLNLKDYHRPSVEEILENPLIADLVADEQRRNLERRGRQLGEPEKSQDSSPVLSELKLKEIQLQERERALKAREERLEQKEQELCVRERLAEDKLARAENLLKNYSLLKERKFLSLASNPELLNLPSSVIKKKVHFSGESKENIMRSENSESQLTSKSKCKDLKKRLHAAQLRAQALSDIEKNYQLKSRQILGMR

[15] = target: T6, Serine/threonine-protein kinase Nek2 (Homo sapiens); conditions: at 1 µM
[16] = target: Serine/threonine-protein kinase Nek6 (Homo sapiens) (UniProt Q9HC98); conditions: at 0.1 µM
[17] = target: Serine/threonine-protein kinase Nek6 (Homo sapiens) (UniProt Q9HC98); conditions: at 1 µM
[18] = target: Serine/threonine-protein kinase Nek7 (Homo sapiens) (UniProt Q8TDX7); conditions: at 0.1 µM
[19] = target: Serine/threonine-protein kinase Nek7 (Homo sapiens) (UniProt Q8TDX7); conditions: at 1 µM
[20] = target: T7, Serine/threonine-protein kinase Nek9 (Homo sapiens) (UniProt Q8TD19); conditions: at 0.1 µM;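 also: reported value is the mean percent inhibition of NEK9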
T7 sequence (whole entry): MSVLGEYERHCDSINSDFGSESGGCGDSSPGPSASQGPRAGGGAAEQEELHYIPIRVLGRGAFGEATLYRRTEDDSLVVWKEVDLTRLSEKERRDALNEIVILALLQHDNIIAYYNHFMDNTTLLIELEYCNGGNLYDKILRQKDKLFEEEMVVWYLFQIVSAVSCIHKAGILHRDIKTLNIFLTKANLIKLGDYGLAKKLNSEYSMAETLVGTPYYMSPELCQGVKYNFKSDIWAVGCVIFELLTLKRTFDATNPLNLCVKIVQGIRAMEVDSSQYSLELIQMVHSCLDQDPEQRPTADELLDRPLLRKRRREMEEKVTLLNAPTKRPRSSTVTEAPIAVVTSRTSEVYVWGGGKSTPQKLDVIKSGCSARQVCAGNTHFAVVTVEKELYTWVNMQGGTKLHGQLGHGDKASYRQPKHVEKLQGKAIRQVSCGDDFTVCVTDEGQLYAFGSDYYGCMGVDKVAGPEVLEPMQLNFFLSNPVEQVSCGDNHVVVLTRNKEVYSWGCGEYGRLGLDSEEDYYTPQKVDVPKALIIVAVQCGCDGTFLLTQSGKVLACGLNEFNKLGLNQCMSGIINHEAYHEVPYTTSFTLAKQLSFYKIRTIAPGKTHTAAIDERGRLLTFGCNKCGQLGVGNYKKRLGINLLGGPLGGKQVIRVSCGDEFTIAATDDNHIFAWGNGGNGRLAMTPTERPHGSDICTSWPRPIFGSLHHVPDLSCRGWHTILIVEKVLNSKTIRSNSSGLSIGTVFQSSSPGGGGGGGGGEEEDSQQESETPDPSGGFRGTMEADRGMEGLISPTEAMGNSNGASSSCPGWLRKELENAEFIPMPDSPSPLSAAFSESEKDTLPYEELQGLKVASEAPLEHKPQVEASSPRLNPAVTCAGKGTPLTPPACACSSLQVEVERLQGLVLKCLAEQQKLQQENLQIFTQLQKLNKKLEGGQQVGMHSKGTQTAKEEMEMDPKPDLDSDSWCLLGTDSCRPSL

Serine/threonine-protein kinase Nek6 (Homo sapiens), sequence (Q9HC98 whole entry): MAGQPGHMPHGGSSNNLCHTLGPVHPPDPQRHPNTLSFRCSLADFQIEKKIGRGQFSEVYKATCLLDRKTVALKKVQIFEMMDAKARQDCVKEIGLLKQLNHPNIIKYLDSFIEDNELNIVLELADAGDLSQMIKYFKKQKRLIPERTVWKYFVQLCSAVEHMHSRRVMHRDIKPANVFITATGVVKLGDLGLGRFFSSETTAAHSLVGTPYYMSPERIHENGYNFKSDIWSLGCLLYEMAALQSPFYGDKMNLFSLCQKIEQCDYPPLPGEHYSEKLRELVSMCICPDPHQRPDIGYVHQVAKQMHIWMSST
Serine/threonine-protein kinase Nek7 (Homo sapiens), sequence (Q8TDX7 whole entry, looked up): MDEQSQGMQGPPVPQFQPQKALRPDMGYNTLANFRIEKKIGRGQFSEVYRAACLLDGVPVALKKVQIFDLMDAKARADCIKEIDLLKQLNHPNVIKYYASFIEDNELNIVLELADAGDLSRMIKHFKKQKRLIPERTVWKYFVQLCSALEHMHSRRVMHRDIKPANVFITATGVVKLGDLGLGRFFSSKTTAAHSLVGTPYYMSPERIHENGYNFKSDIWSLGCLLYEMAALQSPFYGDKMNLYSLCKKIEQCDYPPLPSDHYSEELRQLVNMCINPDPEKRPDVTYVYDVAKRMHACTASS
Casein kinase II subunit alpha (Homo sapiens), sequence (P68400 whole entry, looked up): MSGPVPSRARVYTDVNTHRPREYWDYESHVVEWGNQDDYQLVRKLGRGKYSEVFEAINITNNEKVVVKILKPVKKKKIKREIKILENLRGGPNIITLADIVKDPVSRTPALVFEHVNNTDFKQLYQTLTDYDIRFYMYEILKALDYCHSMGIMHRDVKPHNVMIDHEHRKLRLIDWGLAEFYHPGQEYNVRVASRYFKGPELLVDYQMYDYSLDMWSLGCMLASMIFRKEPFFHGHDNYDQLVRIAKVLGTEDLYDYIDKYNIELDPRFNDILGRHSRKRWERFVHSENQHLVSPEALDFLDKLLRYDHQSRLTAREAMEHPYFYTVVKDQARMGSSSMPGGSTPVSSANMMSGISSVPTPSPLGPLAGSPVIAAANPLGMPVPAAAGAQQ
Sphingosine kinase 1 (Homo sapiens), sequence (Q9NYA1 whole entry): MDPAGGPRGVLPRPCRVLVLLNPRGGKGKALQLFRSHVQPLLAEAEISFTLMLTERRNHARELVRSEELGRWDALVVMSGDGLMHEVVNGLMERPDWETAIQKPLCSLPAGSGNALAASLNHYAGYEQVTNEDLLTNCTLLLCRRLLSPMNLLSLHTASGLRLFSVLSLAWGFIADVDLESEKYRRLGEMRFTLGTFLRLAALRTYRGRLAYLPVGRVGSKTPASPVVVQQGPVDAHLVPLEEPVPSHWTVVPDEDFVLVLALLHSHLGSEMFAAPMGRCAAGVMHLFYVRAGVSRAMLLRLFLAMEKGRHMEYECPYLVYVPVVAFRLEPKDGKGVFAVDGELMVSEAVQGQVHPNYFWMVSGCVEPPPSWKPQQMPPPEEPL

## COc1ccc2ncn(-c3cc(O[C@H](C)c4ccccc4Cl)c(C(N)=O)s3)c2c1
[1]
  inhibition: -2.39%
[2]
  inhibition: -0.22%
[3]
  inhibition: 0.79%
[4]
  inhibition: 5.1%
[5]
  inhibition: 3.41%
[6]
  inhibition: 7.01%
[7]
  inhibition: 6.42%
[8]
  inhibition: 6.12%
[9]
  inhibition: 4.8%
[10]
  inhibition: 5.23%
[11]
  inhibition: 4.23%
[12]
  inhibition: 4.81%
[13]
  inhibition: 24.8%
[14]
  inhibition: 5.9%
[15]
  inhibition: 10.3%
[16]
  inhibition: 0.15%
[17]
  inhibition: 0.34%
[18]
  inhibition: 3.12%
[19]
  inhibition: 6.32%
[20]
  inhibition: 31.8%

## Clc1ccc(CNc2nccc(-c3cnn4ncccc34)n2)cc1
[1]
  inhibition: 0.04%
[2]
  inhibition: -0.11%
[3]
  inhibition: -0.22%
[4]
  inhibition: 2.95%
[5]
  inhibition: 17.9%
[6]
  inhibition: 1.91%
[7]
  inhibition: 7.65%
[8]
  inhibition: 1%
[9]
  inhibition: 0.32%
[10]
  inhibition: 0.31%
[11]
  inhibition: -0.99%
[12]
  inhibition: 0.32%
[13]
  inhibition: 19.8%
[14]
  inhibition: 0.93%
[15]
  inhibition: 0.52%
[16]
  inhibition: 3.94%
[17]
  inhibition: -1.91%
[18]
  inhibition: -2.2%
[19]
  inhibition: 0.48%
[20]
  inhibition: -0.09%
